# Tau fluor cs: counter-screen for tau fibril formation inhibitors | tau K18 P301L Alexa594 fluorescence, heparin fibrillization | Potency, µM (titrated, usually from 57.7 µM), inactives show at the top dose activity change, negative = decrease | 0.93% of 280,000 active | AID 1463; further: nearly all actives have a fitted effect of over 55% in size
#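 Human tau K18 P301L (15 uM unlabeled, 0.24 uM Alexa 594-labeled) in 100 mM sodium acetate pH 7 with 20 uM heparin, 6 hr at 37 C. ThT 30 uM added, 1 hr ambient; Alexa 594 FP and total fluorescence read at 555/632 nm.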
# TR SRC2 fluor cs: Texas Red fluorescence interference in TRb-SRC2 counter-screen. TRb/SRC2 Texas Red total fluorescence interference. Potency, µM (highest dose often 106 µM), for inactives: top-dose fluorescence change, negative = quenching. 0.29% of 280,000 active. AID 1479; active means well fitted curve in either direction with a large enough effect; inconclusive means small, poorly fitted or top-dose-only effect
#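 Human TRb ligand-binding domain at 0.6 uM with 20 nM Texas Red SRC2 peptide in Tris buffer containing 1 uM T3 and 5% DMSO, incubated with compound 5 h at ambient temperature. Total fluorescence (555/632 nm) calculated as parallel + 2 × perpendicular.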
# TRb SRC2 PPI: TRbeta-SRC2 interaction inhibition | 0.065% of 280,000 active | P10828 | Potency, µM (doses to about 106 µM), inactives show top-dose activity change, negative = inhibition, most hits filed as inhibitors | TRbeta-SRC2 peptide binding, fluorescence polarization; receptor liganded with 1 µM T3 | AID 1469;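 further: plate controls were bound peptide for no effect and peptide without receptor for full effect; nearly all actives have a fitted effect of over 50% in size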
# Target sequence (P10828 whole entry, looked up): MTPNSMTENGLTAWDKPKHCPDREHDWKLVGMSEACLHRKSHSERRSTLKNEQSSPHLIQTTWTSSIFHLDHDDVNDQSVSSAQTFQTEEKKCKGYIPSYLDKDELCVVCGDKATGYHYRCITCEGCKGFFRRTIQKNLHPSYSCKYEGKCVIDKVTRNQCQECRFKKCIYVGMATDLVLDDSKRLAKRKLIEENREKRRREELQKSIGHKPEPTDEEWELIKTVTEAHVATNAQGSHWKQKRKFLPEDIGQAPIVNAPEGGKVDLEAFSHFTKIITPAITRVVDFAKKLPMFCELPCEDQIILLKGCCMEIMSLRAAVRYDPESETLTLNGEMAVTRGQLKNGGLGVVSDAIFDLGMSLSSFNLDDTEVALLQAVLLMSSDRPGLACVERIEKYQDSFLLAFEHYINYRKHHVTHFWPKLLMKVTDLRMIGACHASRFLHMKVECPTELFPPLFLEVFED
#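 Human TRb ligand-binding domain (0.6 uM) is mixed with 20 nM Texas Red SRC2 peptide and 1 uM T3; after compound addition and 5 hr at ambient temperature, polarization is measured and normalized to unbound and bound controls.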
# Tau fibril ThT: blocks human tau fibril formation measured by thioflavin T | P10636 | recombinant tau K18 P301L (four-repeat tau fragment), heparin-induced fibrillization, ThT fluorescence | Potency, µM (top dose mostly 57.4 µM), for the others: at the top dose activity, negative = inhibition, actives largely listed as inhibitors | 2.1% of 270,000 active | AID 1460; further: nearly all actives have a fitted effect of over 55% in size
# Target sequence (P10636 561-689 P618L limits assumed): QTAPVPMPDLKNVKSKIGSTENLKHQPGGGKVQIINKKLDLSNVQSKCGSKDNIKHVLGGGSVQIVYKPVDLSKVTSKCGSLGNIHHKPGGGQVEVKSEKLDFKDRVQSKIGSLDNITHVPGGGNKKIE
#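 In this qHTS, human K18 P301L tau is incubated with compound and heparin for 6 hr at 37 C, and Thioflavin T fluorescence then reports fibril load.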
# Tau fibril FP: inhibitors of human tau fibril formation; Potency, µM (series often up to 57.7 µM), for the others: at the highest dose activity, negative = inhibition, actives largely listed as inhibitors; 0.39% of 280,000 active; P10636; K18 P301L tau heparin fibrillization, Alexa594 FP, 6 h; further: nearly all actives have a fitted effect of over 55% in size
#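 Compound effects on tau fibrillization are measured by Alexa 594 fluorescence polarization (ex 555, em 632 nm). K18 P301L tau is used at 15 uM with 0.24 uM labeled tracer, and 20 uM heparin induces aggregation over 6 hr at 37 C.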
# An asterisk follows results filed as active; ? = inconclusive; . = no result given; [ ] = dose if it differs, or a comment. Rows were chosen to be rich in hits. Some 3% of all compounds tested hit in one or more screens of this group. Unless noted, the call rests on the fitted dose curve; in most records, active means well fitted curve in the direction sought with a large enough effect; inconclusive means small, poorly fitted or top-dose-only effect, or another doubt; inactive means no such curve, though single readings can be large; an effect the other way counts as inactive or inconclusive. Unless noted, on the % scale 0 is the no-effect control and ±100 the full control effect; potency means the concentration at half of the fitted maximal effect.
SMILES,Tau fluor cs,TR SRC2 fluor cs,TRb SRC2 PPI,Tau fibril ThT,Tau fibril FP
O=C(Oc1ccccc1C(=O)Nc1ccccc1)c1ccc(Br)c([N+](=O)[O-])c1,?,-1%,-10%,10µM*,?
O=C(CNC(=O)c1ccccc1)NC1(C(=O)NC2CCCC2)CCCCC1,2.8µM*[quencher],3%,1%,-11%,?
COc1ccc(CNc2ccc3cn[nH]c3c2)c(OC)c1OC,?,-4%,-18%,28µM*,?
CCOC(=O)OCC1OC(c2ccc(C(C)=O)cc2)C=CC1Oc1ccc(-c2ccccc2)cc1 (configuration not stated),-19%[11.6 µM],-1%[11.2 µM],4%[11.2 µM],?,-3%[11.6 µM]
Nc1[nH]ncc1N=Nc1ccc(Cl)cc1,?,-3%,-12%,10µM*,8%
Nc1nc(-c2cccs2)c(NC(=O)c2ccccc2)s1,?,0%,-7%,14µM*,?
Cc1cccc(Cn2c(SCc3ccc(C(=O)NCc4cccs4)cc3)nc3cccnc32)c1,-17%,-20%,1%,2%,3%
CC1=C(C#N)c2nc(N)c(C#N)c(C)c2/C1=C\c1ccc(-c2ccccc2C(=O)O)o1,?,?,?,8.9µM*,?
N#CC12COC3(CCCCC3C1(C#N)C#N)OC2=N (configuration not stated),-22%,1%,-5%,14µM*,?
COC(=O)c1cccc(C(=O)OC)c1,.,-5%[201 µM],-6%[201 µM],.,.
COc1cc(/C=C(\C#N)c2nc3ccccc3[nH]2)cc(OC)c1O,?,-18%,2%,7.1µM*,?
Cc1ccc(-c2nc(N)sc2-c2ccc(C)cc2)cc1,14µM*[quencher],-4%,-6%,?,-14%
Cc1ccc(NC(=O)Cn2c(=O)nc(-c3ccccc3F)c3cc(Cl)ccc32)c(Br)c1,-17%,1%,1%,?,-6%
O=C(Cc1ccc(Br)cc1)c1ccc(O)cc1O,?,-2%,10%,-17%,-15%
COc1ccc(/C=N/NC(=O)Cc2csc(Nc3cccc(C(F)(F)F)c3)n2)c(OC)c1,?,2%,2%,-13%,13%
COc1ccccc1Cc1nc2ccccc2nc1SCC(=O)Nc1cc(Cl)ccc1OC,-13%,-3%,-2%,-3%,?
C[C@@H]1NC(=O)C/C=C\[C@@H](C)[C@@H]2C=C[C@H](O)[C@@H](COC(=O)[C@H](C)NC(=O)C/C=C\[C@@H](C)[C@@H]3C=C[C@H](O)[C@@H](COC1=O)O3)O2,5%[11.6 µM],-5%[11.2 µM],1%[11.2 µM],-2%[11.5 µM],6%[11.6 µM]
CC(C)CN1C(=O)c2ccc(NC(=O)c3cccs3)cc2C1=O,?,-2%,-14%,-10%,?
CCn1c(=O)n(-c2ccc(F)c(Cl)c2)c(=O)c2c3c(sc21)CN(C(C)=O)CC3,-15%,4%,3%,-7%,-5%
COc1ccc(NC(=O)/C=C/c2ccccc2[N+](=O)[O-])c(OC)c1,?,-1%,-4%,13µM*,10%
COc1ccccc1CNC(=O)Cn1c(=O)nc(-c2ccccc2)c2ccccc21,-5%,-1%,-1%,-3%,-5%
C[C@@H]1O[C@H]2C3=C(C(=O)[C@H]4O[C@@H]4[C@H]3O)[C@@H]1[C@@H]1[C@@H](C)OC=C3[C@H](O)[C@H]4O[C@@H]4/C(=N\OCc4ccccc4)[C@]312,-12%[11.6 µM],-1%[11.2 µM],-1%[11.2 µM],-14%[11.5 µM],-5%[11.6 µM]
COc1ccc(N=Cc2c(O)cc(C)oc2=O)cc1,5%,0%,-17%,11%,1%
O=C(/C=C/c1ccc(Cl)cc1Cl)c1ccc[nH]1,-10%,-1%,0%,?,-6%
O=C(O)c1cc(NN=Nc2ccc(Br)cc2)cc([N+](=O)[O-])c1,-28%,1%,6%,14µM*,1%
SMILES,Tau fluor cs,TR SRC2 fluor cs,TRb SRC2 PPI,Tau fibril ThT,Tau fibril FP
C=COCC1CN2C(CCC(C)C2c2ccc(Br)cc2)C(=O)O1 (configuration not stated),-9%[11.6 µM],0%[11.2 µM],-2%[11.2 µM],-5%[11.5 µM],-8%[11.6 µM]
O=C(C1=C[C@@H]2[C@H]3C(=O)N(c4ccccc4Cl)C(=O)[C@H]3[C@@H](C(=O)c3ccc(Cl)cc3)N2C=C1)c1ccccc1,?,8%,0%,22µM*,-9%
CCOC(=O)Nc1ccc2c(c1)Nc1ccccc1S2,14µM*[quencher],-1%,-14%,7.9µM*,-13%
N=c1c[n+](N2CCOCC2)[n-]o1,-20%,-3%,6%,13µM*,?
Cc1ccc(C)c(NC(=O)N2CCC(CN3CCOCC3)CC2)c1,10%,?,-16%,8%,-3%
CCSc1nc2sc3c(c2c(=O)n1-c1ccc(C)c(Cl)c1)CCN(C(C)=O)C3,-11%,-2%,-6%,?,-8%
O=C(/C(=N/N=C/c1ccc(O)c(O)c1)c1ccccc1)c1ccccc1,13µM*[quencher],-1%,-6%,?,-7%
Cc1ccsc1/C=N/N=C1\C(=O)Nc2ccccc21,?,0%,3%,14µM*,9%
COc1ccc(-n2c(SCC(=O)NCc3ccc(Cl)cc3)nc3ccsc3c2=O)cc1,-18%,-3%,3%,6%,?
CCOC(=O)c1c(C)sc(-c2c(-c3ccccc3)[nH]c3[nH]c(=O)[nH]c(=O)c23)c1O,6.3µM*[quencher],4%,-11%,?,4%
Cc1ccc2c(c1)N/C(=C(\C=C(/Cl)[N+](=O)[O-])[N+](=O)[O-])N2,?,-11%,5%,18µM*,-8%
CCCCCC(=O)N/N=C/c1ccc([N+](=O)[O-])o1,-16%,2%,-8%,?,-6%
NC(=O)N/N=C/c1ccc(N2CCOCC2)s1,-13%,-2%[53 µM],-3%[53 µM],?,8%
CCOC(=O)c1c(C)[nH]c(C)c1S(=O)(=O)N(C)CC(=O)Nc1ccc(C)c(F)c1,-11%,1%,-4%,5%,-3%
O=C(O)CC/C(=N\Nc1ccc([N+](=O)[O-])cc1)c1ccccc1,?,-3%,-2%,7.9µM*,15%
CCOc1ccccc1NC(=O)C(OC(=O)c1ccccc1NS(=O)(=O)c1cccs1)c1ccccc1 (configuration not stated),-13%,0%[53 µM],7%[53 µM],5%,-1%
